High-throughput results as filed in PubChem BioAssay.
TRHR enhancer – qHTS for Small Molecule Agonists and Allosteric Enhancers of Human TRH Receptor: Primary Screen for Enhancers | Thyrotropin-releasing hormone receptor (Homo sapiens), P34981 | TRHR cells, fluo-8 calcium fluorescence, EC20 TRH enhancement | enhancement, % at 2 µM | actives 0.66% (n = 360,000) | AID 493056, 2011; in the data active = enhancement above about 30%; note: 0% is about no effect
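TRHR-expressing cells loaded with fluo-8 calcium dye were read kinetically (ex 480/em 530) during compound addition, then stimulated with an EC20 of TRH (10 nM final). Enhancement of the Gq-mediated intracellular calcium response was scored.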
TRHR agonist – qHTS for Small Molecule Agonists and Allosteric Enhancers of Human TRH Receptor: Primary Screen for Agonists; TRHR cells, calcium flux fluo-8, FDSS agonist mode; actives 0.18% (n = 360,000); Thyrotropin-releasing hormone receptor (Homo sapiens), P34981; activation, % at 2 µM; note: 0% is about no effect
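Fluo-8-loaded TRHR cells; 10 s baseline, compound added, kinetic Ca2+ fluorescence read 1/s, agonist mode.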
D1 potentiator – Potentiators of Human D1 Dopamine Receptor: qHTS; HEK293 TREx D1 cells, calcium flux, dopamine EC20 potentiation; D(1A) dopamine receptor (Homo sapiens), P21728; actives 0.036% (n = 360,000); AID 504651, 2011; potentiation, % at 10 µM; in the data active = potentiation above about 30%; note: 0% is about no effect
Target sequence (P21728 whole entry, looked up): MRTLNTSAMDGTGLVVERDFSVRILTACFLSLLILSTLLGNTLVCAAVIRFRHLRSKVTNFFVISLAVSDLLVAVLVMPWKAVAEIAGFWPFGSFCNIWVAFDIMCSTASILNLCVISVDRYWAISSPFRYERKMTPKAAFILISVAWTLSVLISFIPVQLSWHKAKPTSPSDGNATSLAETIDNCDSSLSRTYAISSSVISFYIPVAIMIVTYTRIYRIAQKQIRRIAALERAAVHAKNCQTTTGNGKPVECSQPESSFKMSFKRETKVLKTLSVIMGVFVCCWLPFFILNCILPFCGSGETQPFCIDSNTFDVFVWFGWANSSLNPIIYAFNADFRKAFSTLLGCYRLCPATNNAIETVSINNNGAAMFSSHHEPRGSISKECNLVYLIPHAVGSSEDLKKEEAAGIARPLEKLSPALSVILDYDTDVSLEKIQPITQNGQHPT
D1 antag – Antagonist of Human D 1 Dopamine Receptor: qHTS; activity change, negative = inhibition, % at 10 µM; actives 3.2% (n = 360,000); D(1A) dopamine receptor (Homo sapiens), P21728; HEK293 TREx D1 cells, calcium flux, dopamine EC80; hits give low values; AID 504652, 2011; in the data active = activity change below about -30%; note: % is set by controls: 0 for no effect and ±100 for the full control effect
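Kinetic fluorescence of a calcium dye serves as the read-out. D1-expressing Hek293 Trex cells, induced overnight at 30 C, are exposed to compound for 180 s before an EC80 dopamine addition, then read 180 s further.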
D1 agonist – Allosteric Agonists of the Human D1 Dopamine Receptor: qHTS; actives 1% (n = 360,000); HEK293 T-REx D1 cells, calcium flux, agonist mode; activation, % at 2 µM; D(1A) dopamine receptor (Homo sapiens), P21728; note: 0% is about no effect
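Tetracycline-induced HEK293 TREx D1 cells, force-coupled to calcium signalling, were dye-loaded with a no-wash calcium kit. Compound was pin-added after a 10 s baseline. Fluorescence was read kinetically at 1 cycle/s for 180 s, with calcium rises flagged as agonism.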
The depositor's hits bear a star; · = no result shown; ! = not confirmed by another sample. An excerpt weighted towards active compounds, which were near 4.7% of everything screened. Cut-off read from the data, not from the text of the source, unless noted: active = activation above about 30%; inactive = the rest.

SMILES	TRHR enhancer	TRHR agonist	D1 potentiator	D1 antag	D1 agonist
O=C(Nc1ccccc1)Nc1nc(Nc2cc(F)cc(F)c2)nc(NC2CCCC2)n1	1	0	-7	8	2
Cc1ccc(C(=O)N/C(=C\c2cccs2)C(=O)NCCc2c[nH]c3ccccc23)cc1C	3	1	3	-39*	2
COc1ccc(N2CCN(c3ncnc4onc(C)c34)CC2)cc1	-9	1	-9	-36*	21
CC(=O)Cc1nsc(NC(=O)c2ccc(-c3cc(C(F)(F)F)ccc3Cl)o2)n1	0	0	-4	-33*	2
CC1=C(c2ccc(Cl)cc2)S(=O)(=O)N=C1N1CCN(c2cccc(C(F)(F)F)c2)CC1	-1	0	-1	-1	5
COCC(=O)N(Cc1cc2cc(C)ccc2[nH]c1=O)c1ccc(C)c(C)c1	31*	0	-1	6	1
O=C1/C(=C/c2cccs2)Sc2ccccc21	2	2	1	-93*	3
O=C(c1cccs1)N1CCc2c([nH]c3ccccc23)C1c1ccccn1 (stereo unspecified)	0	0	-1	2	0
Cc1cc(C)nc(SCc2nnc(SCC(N)=O)o2)n1	0	0	4	7	5
COc1cccc(OCCNC(=O)Nc2cc(F)c(F)cc2Cl)c1	-5	-1	20	-40*	9
FC(F)Sc1ccc(NC(=S)N2CCN(c3ccccn3)CC2)cc1	-2	0	-6	-34*	11
COc1ccc(OC)c(CNc2ccc([N+](=O)[O-])cc2C)c1	-2	-1	6	-37*	0
CCC1CCCCN1CCCNC(=O)C1CCCN(c2nn3c(=O)cc(C)nc3s2)C1 (stereo unspecified)	-2	0	-6	-2	3
Nc1nonc1C(=O)NCCNCc1ccccc1OCc1ccccc1F	-6	0	-9	-28	23
COc1ccccc1CNC(=O)CCc1c(C)nc2c(c(C)nn2-c2ccc(C)c(C)c2)c1C	-3	1	-3	-73*	-2
O=C(CSc1ncc(-c2ccccc2)nn1)NCc1ccco1	8	0	-1	8	1
O=C(Oc1ccc(Cl)cc1)N1CCOCC1	-4	0	0	14	-3
CC(=O)c1c(C)[nH]c(C(=O)NC(C)c2ccccc2)c1C (stereo unspecified)	-4	0	-6	-33*	3
Cc1cn2c(=O)cc(COC(=O)COc3ccccc3C)nc2s1	-3	0	-9	-30*	13
O=C(NCCc1ccc(Cl)cc1)c1cccs1	1	-1	0	-33*	1
Cc1ccc(OCc2cc(C(=O)N(C)CC3CCOCC3)no2)cc1C	2	0	-8	2	56*
O=C(NCCN1C(=O)S/C(=C\c2ccc(Cl)c([N+](=O)[O-])c2)C1=O)C1=COCCO1	-4	0	-6	-57*	8
CC[C@@H](C)CN1C(=O)N[C@@H](CCc2ccccc2)C(C(C)=O)=C1C	-2	-1	0	15	1
Cc1cccc(CCNC(=O)CN(C)S(=O)(=O)c2ccc3c(c2)c(=O)n(C)c(=O)n3C)c1	-7	0	-7	4	1
CNC(=S)SCCOc1ccccc1	2	0	-2	-20	4
SMILES	TRHR enhancer	TRHR agonist	D1 potentiator	D1 antag	D1 agonist
COc1ccc(-c2noc(N3CCC(C(=O)NCc4ccccc4Cl)CC3)n2)cc1	-2	0	-8	-47*	7
O=C(O)COc1ccccc1/C=N/NC(=O)Cc1csc(Nc2cccc(C(F)(F)F)c2)n1	36*	1	-6	-10	1
CCC(OC(=O)c1ccco1)C(=O)NC1CCCC1 (stereo unspecified)	-4	1	-11	0	5
CCn1c(C(Cc2ccccc2)NC(=O)COC)nc2ccccc21 (stereo unspecified)	-7	0	-8	-30*	-3
N#Cc1c2ccc(OCC(=O)NCc3ccco3)cc2n2ccccc12	-5	13	-1	-8	8
Cc1ccc(N(C)S(=O)(=O)c2cccc(C(=O)Nc3ccc(C)cn3)c2)cc1	2	0	4	-88*	3
Cc1n[nH]c(=S)n1/N=C/c1ccccc1OCc1ccc(Cl)cc1	1	-1	-2	-87*	2
Cc1ccccc1NC(=O)CN1CCC(n2nnc3ccccc32)CC1	3	-1	-1	2	1
COc1ccccc1NC(=O)c1ccc(NC2=NC3CS(=O)(=O)CC3S2)cc1 (stereo unspecified)	2	0	-13	-35*	2
COc1ccc(Cl)cc1-n1c(/C=C/c2cccc3ccccc23)nc2ccccc2c1=O	-1	0	-1	-35*	-3
Cc1ccc2c(c1)-c1c(cnn1CC(=O)N1CCN(c3cc(Cl)ccc3C)CC1)CO2	4	0	5	26	0
COCCn1c(Cc2ccccc2)nnc1SC(C)C(=O)NC1CC1 (stereo unspecified)	-3	0	-2	-43*	1
CCOC(=O)C1CCN(C(=O)c2c(C)nn(-c3ccc(F)cc3)c2-n2cccc2)CC1	-2	0	-2	-8	-1
c1ccc(Nc2c3c(nc4ccccc24)CCC3)cc1	-1	-1	-11	·	4
COc1cccc(CNC(=O)C2CCN(C(=O)N3CCOc4ccc(Cl)cc43)CC2)c1OC	-7	-1	-5	-27	-1
COc1ccc2c(CNCCc3cccs3)c(C(=O)O)n(Cc3ccc(F)cc3Cl)c2c1	1	0	6	4	-1
COc1ccc([N+](=O)[O-])cc1NC(=O)Nc1cccc(Cl)c1	-2	0	-3	-41*	5
Cc1nc(N2CCN(Cc3ccc4c(c3)OCO4)CC2)nc2c1C(=O)CC(c1ccco1)C2 (stereo unspecified)	-5	1	0	-5	3
COc1cccc(C(=O)Oc2c(Sc3ccc(C)cc3)c(C)nn2C(C)(C)C)c1OC	5	1	1	16	7
COc1ccc(/C=N/OCC(=O)NC(c2ccccc2)c2ccccc2)c(OC)c1	-1	1	-3	3	15
CC(C)CCn1c(N2CCOCC2)nc2c1c(=O)n(CC(N)=O)c(=O)n2C	6	1	-10	-58*	1
CCOC(=O)c1ccccc1NC(=O)c1c(-c2ccccc2)noc1C	7	1	-6	-10	32*
O=C(Nc1nnc2n1CCS2)c1ccccc1C(F)(F)F	1	0	-3	1	0
CCSc1nc2ccccc2c(OCc2cc(C(=O)OC)ccc2OC)c1C(=O)OC	7	5	1	-62*	40*
